15 compounds from PubChem BioAssay AID624256 (NMMLSC, 2012) can be followed below.

Structures are written as SMILES. About 3,700 (1%) of roughly 360,000 compounds were called active. Not shown: some 2% with an inconclusive outcome.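 Rule for the calls: active = normalized GFP-positive differentiation at or above the plate's own cutoff, the solvent-only control mean plus 3 SD; inconclusive = no clear call, values can overlap the other calls; inactive = the rest.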 Many of the other results were omitted from the sample, so actives are more common in it than they were.

The assay in a line: induction of myeloid progenitor differentiation, primary screen, cell-based, flow cytometry, MLPCN library (AID 624256).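 For GFP+ MAC1+ double positive: cells exposed to compound for four days before flow analysis.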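 For normalized GFP-positive differentiation: cells exposed to compound for four days before flow analysis; 0% = DMSO wells and 100% = fulvestrant positive control at 5 µM.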 The note with it: ER-HoxA9 myeloid progenitors, lysozyme-GFP differentiation, at 10 µM; GFP+ MAC1+ double positive: measured here: differentiation confirmed by MAC1 staining, stronger effect = higher value; normalized GFP-positive differentiation: stronger effect = higher value. (In general: A flow cytometer gives signals particle by particle.)
With `CC1CC=CCC12C(=O)NC(=S)NC2=O` (stereo not given), the GFP+ MAC1+ double positive was determined as 11.7% and the normalized GFP-positive differentiation was 312% (active).

As to `CC(=NCC1CCCO1)c1c(O)n(-c2ccccc2)c(=O)[nH]c1=O` (stereo not given), the GFP+ MAC1+ double positive was 0.9% and the outcome was inactive.

For the compound `COc1ccc(N=Cc2c(O)n(C)c(=O)[nH]c2=O)cc1`, the GFP+ MAC1+ double positive came out at 0.4% and the result was inactive.

Turning to `COC(=O)C1=C(c2cc3ccccc3s2)C[C@@H]2CC[C@H]1N2C(=O)NCCO`, the GFP+ MAC1+ double positive worked out at 4.1% and the compound was classed as inactive.

Consider `CC(C)Nc1nc(Cl)nc(NC(C)C)n1`, for which the GFP+ MAC1+ double positive turned out to be 0.1% and the compound was classed as inactive.

In the case of `CNC(=O)O/N=C(\N)Cc1csc2ccc(Cl)cc12`, the GFP+ MAC1+ double positive was 0.2% and the compound was classed as inactive.

Consider `CCOC(=O)[C@]12Cc3cc(OC)ccc3[C@H]1N(C(C)C)C(=O)c1ccccc12`, for which the GFP+ MAC1+ double positive turned out to be 1.5% and the compound was called inactive.

Consider `C[C@H]1CN([C@@H](C)CO)C(=O)CCCn2nncc2CO[C@H]1CN(C)C(=O)Oc1ccccc1`, for which the GFP+ MAC1+ double positive was found to be 0.8% and the result was inactive.

As for `OCC#CC[N+]1(CC#Cc2ccccc2)CCCC1`, the GFP+ MAC1+ double positive was determined as 1.2% and the normalized GFP-positive differentiation is 7.55% (active).

For `CN1CCC[C@@H]1CCO[C@](C)(c1ccccc1)c1ccc(Cl)cc1`, the GFP+ MAC1+ double positive came out at 3.2% and the result was inactive.

For `c1ccc(CC2CCCCN2)cc1` (stereo not given), the GFP+ MAC1+ double positive is 0.1% and the compound was classed as inactive.

As for `c1ccc2sc(C3CCCNC3)nc2c1` (stereo not given), the GFP+ MAC1+ double positive worked out at 1.2% and the compound was called inactive.

With `O=C1NC(=O)N(CCc2ccc(F)cc2)C(=O)/C1=C/C=C/c1ccccc1`, the GFP+ MAC1+ double positive came to 0.9% and the normalized GFP-positive differentiation was 70.4% (active).

For `Cc1ccccc1NC(=O)COC(=O)c1cc(C)n(C2CC2)c1C`, the GFP+ MAC1+ double positive came out at 1.3% and the outcome was inactive.

Take `CC1C2Cn3c(nc4ccccc43)C1N(C)O2` (stereo not given): the GFP+ MAC1+ double positive was determined as 1.5% and the result was inactive.
